# DT40 TDP1 no CPT – qHTS for Inhibitors of human tyrosyl-DNA phosphodiesterase 1 (TDP1): qHTS in cells in absence of CPT | DT40 Tdp1-/- hTDP1 cells, no CPT, ATP luminescence, 48 h | AID 686978, 2013 | Potency, µM (highest dose often 46.2 µM), for inactives: at the top dose activity change, negative = growth inhibition, most hits filed as inhibitors | actives 15% (n = 420,000); further: potency means the concentration at half of the fitted maximal effect; nearly all actives have a fitted effect of over 55% in size
#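 Compound effects on proliferation are scored in DT40 Tdp1-/-;hTDP1 cells in the absence of CPT. ATP levels (CellTiter-Glo luminescence) are recorded after a ≥48 hr, 37 °C incubation.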
# VP16 counter – counter-screen for ROR gamma inhibitors: Gal4-VP16 reporter. Potency, µM (top dose mostly 53.6 µM), without a hit: at the highest dose activity, negative = inhibition, most hits filed as inhibitors. AID 2546. actives 3.5% (n = 310,000). Drosophila S2 Gal4-VP16 UAS-luciferase, luminescence, 20 h;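 further: Gal4-VP16 expression switched on by copper sulfate through the metallothionein promoter; potency means the concentration at half of the fitted maximal effect; nearly all actives have a fitted effect of over 50% in size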
# ELG1 repair inh – inhibitors of ELG1-dependent DNA repair in HEK293T cells | actives 2.3% (n = 330,000) | Potency, µM (series often up to 46.1 µM), for the others: at the highest dose activity change, negative = inhibition, usual class: inhibitors | HEK293T ELG1-luciferase reporter, luminescence, 16 h; DNA damage induced by 5-fluorouridine; further: potency means the concentration at half of the fitted maximal effect; nearly all actives have a fitted effect of over 55% in size
#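 HEK293T cells expressing luciferase-tagged ELG1 (2,000/well) received 5-Fluorouridine plus compound or DMSO for 16 hr at 37 °C. Luciferase was read by ONE-Glo luminescence after 30 min at room temperature.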
# DT40 TDP1 CPT – growth inhibition of DT40 Tdp1-/-;hTDP1 cells with camptothecin (screen for TDP1 inhibitors); chicken DT40 Tdp1-/-;hTDP1 cells + 20 nM CPT, ATP luminescence, 48 h; Potency, µM (series often up to 46.2 µM), for the others: top-dose activity change, negative = growth inhibition, usual class: inhibitors; actives 12% (n = 420,000); further: potency means the concentration at half of the fitted maximal effect; nearly all actives have a fitted effect of over 55% in size
#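 Chicken DT40 Tdp1-/- cells stably complemented with human TDP1 were seeded at 400 cells/well in medium containing 20 nM camptothecin, exposed to pin-transferred compounds, and grown at 37 °C for at least 48 hr. Viability was read as ATP luminescence.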
# IL1B secr inh – inflammasome signaling inhibition, IL-1 beta readout; THP-1 LPS/ATP IL-1B secretion, AlphaLISA, 16 h; hits give low values; activity change, % at 57.5 µM; actives 4.7% (n = 360,000); in the data active means activity change below about -50%; inconclusive means mostly about -30% to -49%
#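 THP-1 cells pretreated 1 hr with compounds (up to 57.5 uM final), then stimulated with LPS (250 ng/mL final) plus ATP (1.25 mM final); secreted IL-1B measured by AlphaLISA after 16 hr, decreased signal indicating inhibition.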
# RORgamma inh – ROR gamma (mouse) transcription inhibition; Drosophila S2 Gal4-RORgamma UAS-luciferase reporter, 20 h; P51450; Potency, µM (doses to about 53.6 µM), for inactives: at the top dose activity change, negative = inhibition, hits mostly inhibitors; actives 5.4% (n = 310,000); further: potency means the concentration at half of the fitted maximal effect; nearly all actives have a fitted effect of over 60% in size
# Target sequence (P51450 whole entry, looked up, the tested form may be a part): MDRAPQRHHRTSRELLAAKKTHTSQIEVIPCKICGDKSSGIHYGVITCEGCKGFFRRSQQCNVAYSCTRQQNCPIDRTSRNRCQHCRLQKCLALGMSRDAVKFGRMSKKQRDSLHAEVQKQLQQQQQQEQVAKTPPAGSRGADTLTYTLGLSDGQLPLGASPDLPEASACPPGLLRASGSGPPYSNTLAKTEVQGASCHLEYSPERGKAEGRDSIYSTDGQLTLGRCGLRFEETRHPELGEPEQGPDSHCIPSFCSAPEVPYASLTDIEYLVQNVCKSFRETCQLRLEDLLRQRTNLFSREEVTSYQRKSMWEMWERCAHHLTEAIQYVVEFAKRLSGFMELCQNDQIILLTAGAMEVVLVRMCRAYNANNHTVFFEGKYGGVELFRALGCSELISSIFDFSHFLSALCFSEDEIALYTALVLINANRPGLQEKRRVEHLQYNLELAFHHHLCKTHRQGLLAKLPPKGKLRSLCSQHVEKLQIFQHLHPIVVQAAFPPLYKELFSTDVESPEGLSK
#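 Luciferase reporter read in Schneider cells carrying Gal4-RORγ (mouse) and UAS-Photinus luciferase; cells given compound 1 h before 700 uM copper sulfate induction, then incubated 20 h at ambient temperature.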
# Numbers without * were called inactive; ? = inconclusive; · = no result shown; [ ] = another dose, or the depositor's remark. In the library only some 21% were active in any assay of this set; here they are far more common. Unless noted, the call rests on the fitted dose curve; in most records, active means well fitted curve in the direction sought with a large enough effect; inconclusive means small, poorly fitted or top-dose-only effect, or another doubt; inactive means no such curve, though single readings can be large; an effect the other way counts as inactive or inconclusive. On the % scale 0 is the no-effect control and ±100 the full control effect.
SMILES,DT40 TDP1 no CPT,VP16 counter,ELG1 repair inh,DT40 TDP1 CPT,IL1B secr inh,RORgamma inh
CCOc1ccc(-c2cccc(NS(=O)(=O)c3c(C)cc(C)cc3C)c2)nn1,23µM*,·,·,?,·,·
COc1ccccc1C1SCCN1S(C)(=O)=O (stereo not drawn),2%,2%,-1%,-5%,18,0%
CCOc1ccccc1NC(=O)Cn1c(=O)n(-c2ccccc2)c(=O)c2c1c1cc(C)ccc1n2C,5%,·,·,2%,·,·
COc1ccc(CNC(=O)CSc2ncc3c(n2)-c2cc(Cl)ccc2N(C)S3(=O)=O)cc1,-26%,·,·,?,·,·
NCCCCCc1cnc[nH]1,·,-4%,·,·,·,4%
COC(C(=O)N/N=C(\C)CC(=O)Nc1ccc(N(C)C)cc1)c1ccccc1 (stereo not drawn),-8%,-30%,1%,2%,78,13µM*
Cc1cccc(CN2CCN(C(=S)Nc3ccccc3)CC2)c1,-23%,?,4%,-24%,-5,4µM*
C=C1c2ccccc2O[C@H](C(=O)OCC)[C@@H]1C1CCCCC1 (tested in a mixture with another compound),·,0%,·,·,·,8%
CC1CCN(C(=O)COC(=O)Cn2cnc3ccccc32)CC1,-15%,·,16%,-22%,5,·
Cc1cc([N+](=O)[O-])c(C)cc1-c1ccc(/C=N/NC(=O)c2cccnc2)o1,16µM*,?,-16%,16µM*,-23,8.9µM*
CC1CCN(c2[nH]c(=S)c(C#N)c3c2CCCC3)CC1,?,?,-20%,?,7,7.1µM*
CNc1cc(CSC)nc(SCc2ccc(Cl)cc2Cl)n1,?,-10%,-4%,?,?,18%
COc1ccccc1CCC(=O)Nc1ccc2c(c1)c(=O)n(C)n2Cc1cccc(C(F)(F)F)c1,?,·,·,23µM*,-12,·
COc1ccc(CNc2ncnc3ccc(-c4ccccc4OC)cc23)c(OC)c1,?,-10%,·,?,·,-5%
Cc1cc(Cl)ccc1NC(=O)CCN1C(=O)NC(C)(C)C1=O,7%,·,13%,-16%,4,·
O=C(CCn1cccn1)N1CCCC(N2CCN(c3cccc(C(F)(F)F)c3)CC2)C1 (stereo not drawn),15µM*,-2%,-12%,?,2,25%
COc1cc(Cl)c(C)cc1NC(=O)c1nn(C)c2c1CSc1ccccc1-2,-2%,·,·,-15%,·,·
COc1cccc(NC(=O)C(C)n2c(=O)cc(C(F)(F)F)c3c(C)nn(C)c32)c1 (stereo not drawn),18µM*,·,·,16µM*,·,·
COc1ccc(Cl)cc1Nc1nc(N)c2ccccc2n1,?,-6%,?,?,-89*,-4%[1.91 µM]
CC(/C=C/c1ccccc1F)=N\NC(=O)c1cccc(F)c1,18µM*,5µM*,?,?,-4,0.89µM*
O=C(O)CCC(=O)N1CCN(c2nc(-c3ccccc3Cl)c3cc(Br)ccc3n2)CC1,?,-19%,?,-8%,33,21%
CCN(CC)C(=O)c1cccc(-c2csc(C(NC(C)=O)c3ccccc3)n2)c1 (stereo not drawn),?,·,·,?,6,·
CC1=NN(C(=O)Cc2ccc([N+](=O)[O-])cc2)C(O)(C(F)(F)C(F)(F)F)C1 (stereo not drawn),?,5µM*,-3%,?,71,3.5µM*
O=C1N=c2ccccc2=C1c1[nH]c(=S)[nH]c1O,?,0%,?,?,9,-40%
CCCCN1Cc2cc(C(=O)c3cc(F)ccc3O)cnc2NC1=O,?,5%,?,?,-57*,19%[10 µM]
SMILES,DT40 TDP1 no CPT,VP16 counter,ELG1 repair inh,DT40 TDP1 CPT,IL1B secr inh,RORgamma inh
O=c1[nH]c(=O)n(-c2ccccc2)c2c1C(C(F)(F)F)(C(F)(F)F)N=C(CCC1CCCCC1)N2,18µM*,-16%,?,?,21,-1%
CC1=NN(C(N)=S)C(=O)C1N=Nc1ccccc1O (stereo not drawn),-2%,-28%,-5%,17%,25,-40%
O=C(Nc1cc(Cl)ccc1-n1cncn1)c1ccc([N+](=O)[O-])s1,?,?,-8%,7.3µM*,23,-27%
CC(C)(C)NC(=O)C1c2ccccc2OCC(=O)N1Cc1ccc2c(c1)OCO2 (stereo not drawn),-9%,·,·,-29%,-4,·
Cc1ccc(Cl)cc1NC(=S)N(Cc1cccnc1)Cc1ccccc1Cl,-25%,25µM*,?,-12%,-7,?
Cc1ccc(N2C(=O)C(CC(=O)Nc3ccccc3)N(CCC3=CCCCC3)C2=O)cc1 (stereo not drawn),21µM*,·,·,16µM*,·,·
CCCN1CCN(C(=O)c2noc3c2COc2ccc(C)cc2-3)CC1,16µM*,-2%,?,21µM*,4,-23%
O=C1c2ccccc2C(=O)C1c1ccnc2ccccc12,13µM*,?,?,5.8µM*,9,?
COc1ccc(C(=O)N2CCOc3ccc(CN4CCN(c5ccccn5)CC4)cc3C2)o1,-22%,·,·,4%[9.04 µM],·,·
CN(C)c1ccc(NC(=O)/C=C/c2ccccc2Cl)cc1,?,-10%,?,?,-14,0.056µM*
CC1(C)Cc2c(c(-c3ccco3)nc3sc4c(NCCN5CCOCC5)ncnc4c23)CO1,21µM*,?,?,8.2µM*,-181*,?
COc1ccc(C2C(C)C(=O)C(C)C(c3ccc(OC)cc3)N2N=O)cc1 (stereo not drawn),?,·,·,-14%,-1,·
CC(CNC(=O)Cn1cnc2c(NCc3ccccc3)ncnc21)c1ccccc1 (stereo not drawn),-23%,·,-3%,-3%,-2,·
COc1cc(-c2nc3ccc4ccccc4c3c3c2CCC3)ccc1O,?,0%,0%,?,-28,-15%[10 µM]
C(=C\c1ccccc1)/CN1CCN(C(c2ccccc2)c2nnnn2C2CCCC2)CC1 (stereo not drawn),23µM*,·,·,18µM*,-5,·
CCOC(=O)c1cc(-c2ccc(Cl)cc2)nc2onc(C)c12,·,1%,-21%,·,·,4%
